Among the test systems are EKVX NSCLC; SN12C renal; UO-31 renal; ACHN renal; A498 renal; CCRF-CEM leukemia; MOLT-4 leukemia; SR leukemia; RPMI-8226 leukemia; OVCAR-8 ovarian; OVCAR-5 ovarian; OVCAR-4 ovarian; SK-OV-3 ovarian; IGROV1 ovarian; OVCAR-3 ovarian; HS 578T breast; NCI/ADR-RES ovarian; T-47D breast; CAKI-1 renal.
What all share (test): NCI-60 one-dose screen, 48 h (100 = growth as untreated, 0 = no growth, -100 = all killed)
What all share (settings): 10 µM unless noted

This is part of a sample that, as a whole, favours compounds with a hit. Of some 83,000 tested, about 20% had one in any assay.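 Interpretation: 100, growth as untreated; towards 0, rising growth inhibition; 0, no net growth; 0 to -100, cell death. Compounds scoring below 10 were considered active.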 A number with no mark means an inactive call. Active and inactive are the calls of the source.

`Clc1ccc2c(NCCCn3ccnc3)c3oc4ccc(Cl)cc4c3nc2c1`: the growth in the assay on EKVX NSCLC was 46.7%; with SN12C renal it was 79.3%; with UO-31 renal, 44%; in the assay with ACHN renal, 44.4%; with A498 renal it was 45.9%; with CCRF-CEM leukemia it was 57.2%. Further, the growth in the assay on MOLT-4 leukemia is 77%; in the assay with SR leukemia, -11.2% (active); in the assay on RPMI-8226 leukemia it was 82.8%; in the assay on OVCAR-8 ovarian, 71.9%; with OVCAR-5 ovarian, 86.7%; in the assay on OVCAR-4 ovarian, 95.7%. For the same compound, the growth is 83.4% with SK-OV-3 ovarian; 58.9% in the assay on IGROV1 ovarian; 98.8% in the assay on OVCAR-3 ovarian; 91.1% in the assay with HS 578T breast; 74.1% in the assay on NCI/ADR-RES ovarian; 78.2% in the assay with T-47D breast.

Turning to `CN(C)CCCNc1c2ccc(Cl)cc2nc2c1oc1ccc(Cl)cc12`, the growth was 44.4% with EKVX NSCLC; -74.4% (active) with SN12C renal; 45.2% with UO-31 renal; -96.8% (active) in the assay on ACHN renal; -85% (active) with CAKI-1 renal; 37.9% in the assay with A498 renal. The growth was 2.17% (active) with CCRF-CEM leukemia; -4.89% (active) with MOLT-4 leukemia; -12.3% (active) in the assay on SR leukemia; -27.2% (active) in the assay with RPMI-8226 leukemia; -7.04% (active) in the assay on OVCAR-5 ovarian; 0.544% (active) in the assay with OVCAR-4 ovarian. The growth with SK-OV-3 ovarian was 60.5%; in the assay with IGROV1 ovarian, -64.3% (active); in the assay on HS 578T breast it was 60.9%; with NCI/ADR-RES ovarian, 2.92% (active); in the assay on T-47D breast it was 84.4%.

In the case of `CS(=O)(=O)c1ccc(-c2nc3ccccn3c2/C=N/Nc2nc(-c3ccc(Cl)cc3)cs2)cc1`, the growth in the assay with EKVX NSCLC is 96.8%; in the assay on SN12C renal, 102%; with UO-31 renal, 76.2%; with ACHN renal it was 101%; in the assay with CAKI-1 renal, 91.8%; with A498 renal, 79.9%. The growth in the assay on CCRF-CEM leukemia is 85.6%; in the assay on MOLT-4 leukemia it was 82%; with SR leukemia it was 95.1%; in the assay on RPMI-8226 leukemia it was 82.2%; in the assay on OVCAR-5 ovarian, 104%; with OVCAR-4 ovarian, 105%. Also, the growth in the assay on SK-OV-3 ovarian is 140%; in the assay with IGROV1 ovarian, 115%; with HS 578T breast it was 107%; with NCI/ADR-RES ovarian, 104%; in the assay with T-47D breast it was 78%.

For `O=C(CN1C(=O)/C(=C/c2ccccc2)SC1=S)N1CCOCC1`, the growth with EKVX NSCLC was 96.3%; in the assay on SN12C renal, 94.7%; in the assay on UO-31 renal it was 71.4%; in the assay with CAKI-1 renal, 93.7%; with A498 renal it was 112%; in the assay with CCRF-CEM leukemia, 88%. The growth in the assay with MOLT-4 leukemia was 99.1%; with SR leukemia it was 85.8%; in the assay with RPMI-8226 leukemia it was 89.6%; with OVCAR-5 ovarian, 97.6%; in the assay on OVCAR-4 ovarian, 109%; in the assay with SK-OV-3 ovarian, 95.4%. The growth in the assay with IGROV1 ovarian was 97.4%; with OVCAR-3 ovarian it was 115%; with HS 578T breast, 106%; in the assay on NCI/ADR-RES ovarian, 106%; in the assay with T-47D breast it was 77.9%.

Regarding `CSCCC(C(=O)O)N1C(=O)/C(=C/c2ccc(O)c(O)c2)SC1=S` (stereo not drawn), the growth in the assay on EKVX NSCLC was 96.2%; with SN12C renal, 99.2%; with UO-31 renal, 89.3%; in the assay with ACHN renal it was 99.9%; in the assay with A498 renal, 85.3%; in the assay with CCRF-CEM leukemia, 105%. Besides, the growth is 108% with MOLT-4 leukemia; 103% in the assay with SR leukemia; 110% with RPMI-8226 leukemia; 108% in the assay on OVCAR-8 ovarian; 94.6% with OVCAR-5 ovarian; 101% in the assay on OVCAR-4 ovarian. Moreover, the growth was 110% in the assay with SK-OV-3 ovarian, 98.9% in the assay with IGROV1 ovarian, 104% with HS 578T breast and 95.1% in the assay with T-47D breast.

In the case of `Clc1ccc(Cc2nnc3sc(-c4cccnc4)nn23)cc1`, the growth in the assay with EKVX NSCLC was 85.2%; with SN12C renal it was 100%; in the assay on UO-31 renal it was 71.7%; in the assay on CAKI-1 renal, 84%; in the assay on A498 renal, 83.9%; in the assay with CCRF-CEM leukemia it was 98.9%. In addition, the growth in the assay on MOLT-4 leukemia was 97.2%; in the assay with SR leukemia, 91.1%; in the assay with RPMI-8226 leukemia it was 97.5%; in the assay on OVCAR-8 ovarian it was 96.6%; in the assay on OVCAR-5 ovarian, 94.7%; in the assay with OVCAR-4 ovarian it was 94.2%. For the same compound, the growth was 114% in the assay on SK-OV-3 ovarian; 95.4% with IGROV1 ovarian; 107% in the assay on OVCAR-3 ovarian; 101% with HS 578T breast; 81.3% with NCI/ADR-RES ovarian; 89.2% in the assay on T-47D breast.

For the compound `COc1cc2nc(-c3ccc(Cl)cc3)cc(OCCCNCC3CCCO3)c2cc1OC` (stereo not drawn), the growth with EKVX NSCLC was 67.1%; in the assay on SN12C renal it was 47.3%; in the assay with UO-31 renal, 57.3%; with ACHN renal, 46.6%; in the assay on A498 renal it was 47.9%; in the assay with CCRF-CEM leukemia, 49.1%. For the same compound, the growth with MOLT-4 leukemia is 40.6%; in the assay on SR leukemia it was 19.5%; in the assay on RPMI-8226 leukemia it was 8.63% (active); in the assay with OVCAR-8 ovarian, 42.2%; in the assay with OVCAR-5 ovarian it was 50.1%; with OVCAR-4 ovarian, 79.4%. In addition, the growth with SK-OV-3 ovarian is 88.4%; in the assay with IGROV1 ovarian it was 33.7%; in the assay with OVCAR-3 ovarian, 87.7%; in the assay with HS 578T breast, 76.6%; with NCI/ADR-RES ovarian, 46.8%; with T-47D breast, 77.1%.

Turning to `N#Cc1nc(-c2ccccc2)oc1S(=O)(=O)N1CCN(CCc2ccccn2)CC1`, the growth was 89% in the assay with EKVX NSCLC; 77.2% in the assay with SN12C renal; -42.3% (active) in the assay with UO-31 renal; -95.4% (active) in the assay on ACHN renal; 112% in the assay with A498 renal; 1.54% (active) with CCRF-CEM leukemia. The growth in the assay with MOLT-4 leukemia is 0.215% (active); with SR leukemia, -19.2% (active); with RPMI-8226 leukemia, 36.1%; in the assay on OVCAR-8 ovarian it was 84.9%; in the assay on OVCAR-5 ovarian, 86.3%; in the assay with OVCAR-4 ovarian it was 89.7%. Besides, the growth in the assay on IGROV1 ovarian was 10%; with OVCAR-3 ovarian, 31.2%; with HS 578T breast, 106%; in the assay on NCI/ADR-RES ovarian, 99.2%; with T-47D breast it was -24.2% (active).

The values above are taken from PubChem BioAssay (NCI).
